TDP1 cell noCPT = qHTS for Inhibitors of human tyrosyl-DNA phosphodiesterase 1 (TDP1): qHTS in cells in absence of CPT; DT40 Tdp1-/- hTDP1 cells, no CPT, ATP luminescence, 48 h; Potency, µM (series often up to 46.2 µM), actives largely listed as inhibitors; 15% of 420,000 active; AID 686978, 2013; further: nearly all actives have a fitted effect of over 55% in size
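Cells were dispensed at 400 per well, compounds added by pin tool, plates incubated ≥48 hr at 37 °C, then CellTiter-Glo added for 30 min at room temperature before luminescence reading. Line: DT40 Tdp1-/- complemented with hTDP1; camptothecin omitted.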
TDP1 cell CPT = DT40-hTDP1 cell growth loss with CPT | Potency, µM (top dose mostly 46.2 µM), hits mostly inhibitors | chicken DT40 Tdp1-/-;hTDP1 cells + 20 nM CPT, ATP luminescence, 48 h | 12% of 420,000 active; further: nearly all actives have a fitted effect of over 55% in size
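Chicken DT40 Tdp1-/- cells stably complemented with human TDP1 were seeded at 400 cells/well in medium containing 20 nM camptothecin, exposed to pin-transferred compounds, and grown at 37 °C for at least 48 hr. Viability was read as ATP luminescence.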
HepG2 viability = kills HepG2 cells in TGF-b inhibitor counter-screen. HepG2 CAGA-GFP viability, ATP luminescence, 18 h. Potency, µM (top dose mostly 46.1 µM), usual class: cytotoxic. 0.76% of 410,000 active. AID 588856
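CellTiter-Glo luminescence gave cytotoxicity after 18 hours at 37 degrees C. The cells were HepG2 CAGA-GFP in 1% FBS DMEM, stimulated with 500 pg/mL TGF-beta after compound addition. %Activity was normalised to no-cell wells (complete cell-killing) and DMSO (no toxicity), and curves were fitted and classified.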
S2 tox = cell viability loss in ATXN counter-screen. S2 cells (HEK-293 line with an ATXN2-luciferase reporter) viability, CellTiter-Fluor protease fluorescence, 24 h. 0.49% of 400,000 active. Potency, µM (top dose mostly 56.7 µM), most hits filed as cytotoxic. AID 651635; further: nearly all actives have a fitted effect of over 40% in size
TGFb SMAD3 inh = inhibitors of TGF-b signaling; HepG2 CAGA-GFP TGF-b/SMAD3 reporter, GFP fluorescence, 18 h; TGF-beta stimulated, 500 pg/mL final; Potency, µM (titrated, usually from 46.1 µM), actives largely listed as inhibitors; 1.2% of 410,000 active; further: nearly all actives have a fitted effect of over 65% in size
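Inhibition was scored as loss of TGF-beta-induced (500 pg/mL final, 18 hours, 37 degrees C) GFP in HEPG2 cells carrying a CAGA-GFP reporter, in DMEM with 1% FBS. Well GFP was summed per cell; Activity was normalised to unstimulated and stimulated DMSO wells, then concentration-response fitting.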
ATXN2 expr inh = reduces ATXN2 reporter expression in HEK-293 cells | HEK-293 ATXN2-luciferase reporter, luminescence, 24 h | Potency, µM (titrated, usually from 57 µM), hits mostly inhibitors | 0.72% of 360,000 active | AID 1745845; further: nearly all actives have a fitted effect of over 55% in size
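ATXN2-luciferase reporter cells (luciferase flanked by upstream and downstream ATXN2 gene portions) were treated 24 h at 37 °C with compounds at up to 57 uM. SteadyGlo luminescence gave expression; GF-AFC fluorescence gave viability.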
Hits are given with their value; n = inactive; u = inconclusive; x = no result shown; [ ] = remark or other dose. A selection: hits, their analogues and other compounds. The true share with any hit is near 17%. The call rests on the fitted dose curve; in most records, active means well fitted curve in the direction sought with a large enough effect; inconclusive means small, poorly fitted or top-dose-only effect, or another doubt; inactive means no such curve, though single readings can be large; an effect the other way counts as inactive or inconclusive.

SMILES | TDP1 cell noCPT | TDP1 cell CPT | HepG2 viability | S2 tox | TGFb SMAD3 inh | ATXN2 expr inh
CC(=O)c1ccc(N2C(=O)CC(N3CCN(S(=O)(=O)c4cc(C)ccc4C)CC3)C2=O)cc1 (configuration not stated) | n | n | n | n | n | n
CNC(=O)N(O)C1N(/N=C/c2ccc(C)cc2)C(=S)SC1(C)C (configuration not stated) | n | n | n | n | n | x
O=C(COC(=O)C12CC3CC(CC(O)(C3)C1)C2)NCc1ccco1 | x | x | n | x | n | x
COc1ccc(-c2cc3nc(NCCN4CCCC4)n(C)c(=O)c3s2)cc1OC | 18µM | u | n | n | n | u
CN1CC(=O)NC1=NC(=O)c1ccc(Cl)c(S(=O)(=O)N2CCCCCC2)c1 | 8.2µM | u | n | n | n | n
COc1ccc(CCn2c(C)c(C(C)=O)c(C(C)=O)c2C)cc1OC | n | n | n | n | n | n
COc1cc(NC(=O)c2ccc(C(C)(C)C)cc2)c(OC)cc1NC(=O)CN1CCCCC1 | 20.6µM | u | n | n | n | n
Cc1nn(C(C)(C)C)c(OC(=O)c2cccc(F)c2)c1Sc1ccccc1 | u | u | n | u | u | n
COc1cc(C(=O)N=c2sc3c(C)ccc(OC)c3n2C)cc(OC)c1OC | 5.2µM | 15µM | n | n | n | n
O=C(CN1C(=O)C2(SCC(=O)N2c2cccc(Cl)c2)c2ccccc21)NCc1ccccc1 (configuration not stated) | u | u | n | n | n | n
CC(C)(C)c1ccc(CC(=O)N2CCC2(C)C(=O)NS(=O)(=O)c2ccccc2Cl)cc1 (configuration not stated) | n | n | n | n | n | n
Cc1ccc(C(=O)CC2(O)C(=O)N(C)c3ccccc32)s1 (configuration not stated) | n | u | n | n | n | n
Cc1ccc(-n2cc(CN(C)Cc3ncc[nH]3)c(-c3cccc(C)c3)n2)cc1 | 23µM | u | n | u | u | u
CCCCN(CC)CCCNC(=S)Nc1ccc2nc(N3CCN(CC)CC3)cc(C)c2c1 | 16µM | u | n | u | n | u
C=CCNc1nc(Cl)nc(Nc2cc(Cl)ccc2OC)n1 | u | u | n | u | n | n
CC(C)S(=O)(=O)c1oc(-c2ccc(F)cc2)nc1S(=O)(=O)c1ccccc1 | 0.46µM | 0.73µM | 3.2µM | x | 1.4µM | x
O=C(Nc1ncccn1)c1ccc([N+](=O)[O-])cc1[N+](=O)[O-] | u | u | n | n | n | x
O=C(O)CSc1cn(Cc2ccccc2)c2ccccc12 | n | n | n | n | n | n
Cc1cc(Oc2cccc3c2S(=O)(=O)N(C2CCCC2)CC(COCc2ccccc2)O3)cc(C)c1C (configuration not stated) | 16µM | 23µM | n | n | n | n
CC(=O)NC1(C(F)(F)F)NC(=O)N(CCc2ccccc2)C1=O (configuration not stated) | n | n | n | n | n | x
COC(=O)c1ccc(NC(=O)CC2C(=O)N(c3ccc(F)cc3)C(=O)N2Cc2ccc(OC)cc2)cc1 (configuration not stated) | 18.4µM | u | n | x | u | x
COc1ccc(-c2cn3nc(SCC(=O)Nc4cccc(C)c4C)ccc3n2)cc1 | u | 15µM | n | n | n | n
O=C(Cn1cc(C(=O)c2ccccc2)c(=O)c2cc3c(cc21)OCCO3)Nc1ccc(F)c(F)c1 | u | 18µM | n | n | n | n
Cc1cccc(CNC(=O)Cn2ccc3cc(S(=O)(=O)N4CCC(C)CC4)ccc32)c1 | u | u | n | n | n | n
CCOC(=O)N1CCN(Cc2nc3cc(NC(=O)c4ccccc4[N+](=O)[O-])ccc3n2C(C)C)CC1 | 16µM | 16µM | n | x | n | x
SMILES | TDP1 cell noCPT | TDP1 cell CPT | HepG2 viability | S2 tox | TGFb SMAD3 inh | ATXN2 expr inh
Cc1cc(/C=N/NC(=O)c2cccs2)c(C)n1-c1ccccc1 | 13µM | 16.4µM | n | u | n | n
Nc1ccc(NC(=O)c2cc(Cl)ccc2O)c(Cl)c1 | u | n | n | x | n | x
Cc1cccc(/C=C/c2cccs2)n1 | 0.63µM | 1.1µM | n | x | u | x
Cc1cc(NC(=O)CSc2nc3c(sc4ccccc43)c(=O)n2CCCN2CCOCC2)n[nH]1 | u | u | n | u | n | 1.41µM
COc1ccccc1C(CNC(=O)c1cccc(S(=O)(=O)Nc2ccc(F)cc2)c1)N1CCCC1 (configuration not stated) | 20.6µM | u | n | u | n | n
c1ccc(Cn2nnnc2CN2CCN(Cc3ccc4c(c3)OCO4)CC2)cc1 | u | 21µM | n | n | n | n
CCOC(=O)c1ccc(NC(=O)C2CCCN(c3cnccn3)C2)cc1 (configuration not stated) | 15µM | u | n | n | n | n
Clc1ccc(CN=C(Nc2ccccc2)NC2CCCCC2)cc1 | 23.1µM | 18.4µM | n | u | u | u
CCOc1ccc(NC(=O)c2cnn3c2NC(c2ccccc2)=CC3c2cccc(OC)c2OC)cc1 (configuration not stated) | u | u | n | n | n | n
CC(C)C[C@@H]1NC(=O)[C@H](C(C)C)NC(=O)c2cc([N+](=O)[O-])cc(I)c2NCC[C@@H](C(N)=O)NC1=O | n | n | n | n | u | n
CCc1cc2c(=O)c(-c3nc4ccccc4n3C)c(C)oc2c(CN2CCCCC2)c1O | u | 25.9µM | n | n | n | x
O=C(O)c1cccc(S(=O)(=O)N(Cc2ccccc2)c2ccc(Cl)cc2)c1 | n | n | n | n | n | n
COc1ccc(OC)c2c1sc(=NC(=O)C1CCCCC1)n2C | n | n | n | n | n | n
Cc1nc2ccccc2c(=O)n1-c1ccc(F)c(NS(=O)(=O)c2ccccc2F)c1 | n | n | n | n | n | n
O=C(Cn1ccsc1=NC(=O)C(F)(F)F)c1ccccc1 | n | n | n | n | n | n
COc1ccc(Cl)cc1NC(=O)CCc1c(C)nc2c(c1C)c(=O)n(C)c(=O)n2C | n | n | n | n | n | n
COc1ccc(CCn2c(C)cc3c(c2=O)C(c2ccc4c(c2)OCO4)C(C#N)=C(N)O3)cc1OC (configuration not stated) | 21µM | 13µM | n | n | n | n
COc1ccc(/C=N/Nc2nc(-c3cccnc3)nc3ccccc23)c(OC)c1 | u | u | n | n | n | n
